# TRPML1 blocker: qHTS for Inhibitors of the Human Mucolipin Transient Receptor Potential 1 (TRPML1). AID 624415, 2012. activity change, negative = inhibition, % (test concentration not listed). Mucolipin-1 (Homo sapiens), Q9GZU1. 390,000 tested, 0.02% active. TRPML1-inducible cells, Ca2+ dye fluorescence, FDSS; stronger effect = lower value; inhibition of EC80 agonist-evoked calcium signal; in the data active means activity change below about -50%; inconclusive means between about -30% and that limit;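 further: stimulus is agonist 54-4 at its EC80 concentration; on the % scale 0 is the no-effect control and ±100 the full control effect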
#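 Calcium fluorescence in TRPML1-DL cells induced overnight with Tet: a 110 s read after compound pin addition, then a 110 s antagonist read after challenge with 54-4 at 4 uM final (EC80).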
# IL2 activator: qHTS of IL-2 Activators | AID 652025, 2013 | 360,000 tested, 0.065% active | activation, % (series mostly up to about 46 µM) | IL-2 activation reporter assay, cell-based qHTS; stimulated with anti-CD3/CD4/CD28 beads; in transgenic mouse T cells; further: 0% is about no effect
#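 Using fluorescent plate cytometry, EGFP and DsRed are detected in transgenic mouse T cells stimulated 18 h at 37 degrees C with antibody-coated beads after 60 min compound pretreatment.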
# BRCA1 expr up: qHTS Assay to Identify Small Molecule Activators of BRCA1 Expression; MCF7-BRCA1-FFLuc reporter, luminescence, 48 h; response scale: scaled: vehicle 0%, 10 µM genistein 100%; Potency, µM (series often up to 46.1 µM), for the others: at the top dose activation, most hits filed as activators; 380,000 tested, 1.1% active; active means well fitted activation curve with a large enough effect; inconclusive means small, poorly fitted or top-dose-only effect; inactive means no such curve, though single readings can be large or run the other way; further: potency means the concentration at half of the fitted maximal effect; nearly all actives have a fitted effect of over 80% in size
#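 MCF7 cells carrying a BRCA1-firefly luciferase reporter (2000 cells/well, phenol-red free MEM) were attached for 2 h at 37 °C, then given compounds for 48 h. Luminescence was read 15 min after luciferase reagent; activity normalized to genistein (10 microM) and DMSO.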
# TRPML1 ag: qHTS for Agonists of the Human Mucolipin Transient Receptor Potential 1 (TRPML1). activation, % (concentration not given with the values). 410,000 tested, 0.12% active. Mucolipin-1 (Homo sapiens), Q9GZU1. TRPML1-expressing cells, Ca2+ dye fluorescence, FDSS; further: 0% is about no effect
#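 Cells: TRPML1-DL, 1X Tet inducer, ~16 h at 37 degrees C/5% CO2. Dye: ABD Ca8 no-wash + quencher, 45-90 min RT. Read: 10 s baseline, compound add, 110 s agonist phase; 54-4 EC80 (4uM final), 110 s antagonist phase.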
# PKM2 act: qHTS Assay for Activators of Human Muscle isoform 2 Pyruvate Kinase; Pyruvate kinase PKM (Homo sapiens), P14618; purified PKM2, Kinase-Glo ATP luminescence, activation; response scale: 0% is enzyme alone, no compound; Potency, µM (series often up to 57.5 µM), for the others: at the top dose activation, hits mostly activators; 260,000 tested, 0.34% active; AID 1631, 2009; active means well fitted activation curve with a large enough effect; inconclusive means small, poorly fitted or top-dose-only effect; inactive means no such curve, though single readings can be large or run the other way; further: potency means the concentration at half of the fitted maximal effect; on the % scale 0 is the no-effect control and ±100 the full control effect; nearly all actives have a fitted effect of over 55% in size
# Target sequence (P14618 whole entry, looked up, canonical isoform): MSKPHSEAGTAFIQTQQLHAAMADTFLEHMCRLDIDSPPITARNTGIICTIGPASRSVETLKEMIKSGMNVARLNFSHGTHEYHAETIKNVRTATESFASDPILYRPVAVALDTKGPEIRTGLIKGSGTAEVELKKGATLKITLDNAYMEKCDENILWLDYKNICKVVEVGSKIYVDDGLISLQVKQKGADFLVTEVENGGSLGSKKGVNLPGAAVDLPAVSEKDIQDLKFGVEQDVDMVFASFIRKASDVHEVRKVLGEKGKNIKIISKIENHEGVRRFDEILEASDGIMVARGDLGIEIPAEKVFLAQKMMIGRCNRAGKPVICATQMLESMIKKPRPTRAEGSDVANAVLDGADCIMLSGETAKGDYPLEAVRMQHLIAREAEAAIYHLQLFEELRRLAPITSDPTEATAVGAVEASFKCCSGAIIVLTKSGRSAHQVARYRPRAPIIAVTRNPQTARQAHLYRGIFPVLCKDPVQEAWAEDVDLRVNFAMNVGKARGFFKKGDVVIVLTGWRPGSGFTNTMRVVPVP
#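 ATP formation by purified human PK-M2, quantified via coupled luciferase luminescence after 1 h at room temperature with 0.1 mM ADP and 0.5 mM PEP final.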
# PTAP TSG101 blk: qHTS Assay for Iinhibitors of HIV-1 Budding by Blocking the Interaction of PTAP/TSG101; Potency, µM (doses to about 115 µM), for inactives: at the top dose activity change, negative = inhibition, actives largely listed as inhibitors; Tumor susceptibility gene 101 protein (Homo sapiens), Q99816; Fluorescence polarization, FITC-PTAP peptide / Tsg101 binding; AID 493005, 2010; 340,000 tested, under 10 active; active means well fitted inhibition curve with a large enough effect in the main read-out, with a control signal flat, not every such curve was filed as active; inconclusive means small, poorly fitted or top-dose-only effect, or effect the other way, or a change in a side signal; inactive means no such curve, though single readings can be large or run the other way; further: potency means the concentration at half of the fitted maximal effect; % of control where 0% means no effect
#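 FP read-out: FITC-PTAP peptide, 50 nM final, binding Tsg101 binding domain, 10 uM final; 20 min, r.t.; 10 mM HEPES pH 7.5, 0.15 M NaCl, 0.01% Tween 20, 3 mM EDTA, 0.1 mM TCEP.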
# The depositor's hits bear a star; u = inconclusive; x = no result given; [ ] = remark or other dose. Most compounds without a hit are left out; they make up all but 1.3% or so of the library. Unless noted, no stated cut-off is given here; in the data, active means activation above about 50%; inconclusive means mostly about 30% to 49%; inactive means weaker than that.
SMILES,TRPML1 blocker,IL2 activator,BRCA1 expr up,TRPML1 ag,PKM2 act,PTAP TSG101 blk
CC(C)Cn1cnc2c(SCc3ccccc3F)nc(N)nc21,0.3,-1.2,5.62µM*,0.9,x,-1.8%
CCC(=O)C1CCCN(C(=O)CCc2nnc(-c3ccc(C(C)=O)s3)o2)C1 (stereo not given),4.4,0.7,12.6µM*,-0.2,1.6%,-9.8%
O=C(NNC(=O)c1ccc2nc[nH]c2c1)c1ccccc1,4.9,-0.2,10.8%,-0.7,x,-5.8%
COc1ccc(N2CCN(c3nccs3)CC2)cc1,7.0,-0.1,11.2µM*,-0.6,0.4%,-1.1%
CCCc1ccc(OCC(=O)Nc2sc3c(c2C(=O)OC)CCCCC3)cc1,39.5,x,x,0.1,x,x
CC1CCc2nc(/C(C#N)=C/c3ccncc3)sc2C1 (stereo not given),6.0,-2.3,11.2µM*,0.9,1.1%,-6.7%
Cn1c(=O)n(CCOc2ccccc2Cl)c2ccccc21,-0.4,-3.1,5.01µM*,2.6,-4.5%,-3.3%
Cc1cccc(/C=N/NC(=O)NC23CC4CC(CC(C4)C2)C3)n1,-12.3,-3.4,40.2%,-0.5,9.9%,-2.2%
CC(C)(C)C(=O)CSc1ncnc2c1cnn2Cc1ccccc1,8.1,-0.7,-14.7%,3.6,x,-0.4%
O=C(CCCOc1ccccc1)Nc1ccc(Br)cc1,-6.6,1.6,-3.6%,0.0,x,-5.5%
CCN1/C(=C/C(=O)c2ccco2)Sc2ccccc21,0.0,-0.2,-72.1%,-0.7,-7.7%,-1.4%
O=C(NC1CC1)c1ccc2nc(-c3ccco3)c(-c3ccco3)nc2c1,x,x,-7.5%,1.5,x,x
CC(=O)N/N=C\c1cccc(OC/C=C/c2ccccc2)c1,26.3,-3.1,0.2%,2.2,-5.1%,-0.7%
Cc1cc(/C=C2/C(=N)N3C(=NC2=O)SN=C3S(C)(=O)=O)c(C)n1-c1ccc(F)cc1,22.1,0.6,7.94µM*,1.5,-8.1%,-5.6%
COc1ccc(CCC(=O)N2CCN(S(=O)(=O)c3cccs3)CC2)cc1,0.0,1.9,-26.7%,-0.1,x,-0.6%
CC1Cc2ccccc2N1C(=O)COc1ccc2c(c1)OCO2 (stereo not given),-1.0,2.0,3.16µM*,0.6,0.0%,-4.6%
COc1cccc(C2C(C(=O)Nc3ccccc3)=C(C)Nc3nc(-c4ccccc4)nn32)c1 (stereo not given),-12.5,x,x,0.2,x,x
CCC(=O)Nc1cccc(C(=O)OCC(=O)c2ccccc2Cl)c1,-5.9,-3.0,7.94µM*,-0.3,8.7%,-9.8%
C=CC1=C2C=C(C3CC3)N(C3CCCCC3)C=C2C(=O)C(C)(OC(=O)c2ccco2)C1=O (stereo not given),x,x,x,x,0.6%[11.5 µM],x
CCc1ccc(-c2nnn(CCC#N)n2)cc1,-3.8,1.8,12.6µM*,-0.6,-5.3%,-0.8%
Cc1ccc(CNC(=O)C2c3ccccc3C(=O)N3CCc4ccccc4C23)o1 (stereo not given),-9.3,-1.7,-62.7%,0.4,10µM*,-5.3%
C/C(=C1/C=Nc2ccccc21)c1ccc(N(C)C)cc1,x,x,-39.4%,-0.3,x,x
Cc1ccc(O)c(N/C=C/C(=O)c2ccc(F)cc2)c1,28.3,-1.6,6.31µM*,2.3,-5.4%[11.5 µM],-0.1%
Cc1ccc(NC(=O)Cn2c(=O)n(Cc3ccco3)c(=O)c3oc4ccccc4c32)cc1C,-24.3,x,x,1.0,x,x
COc1ccc(/C=c2\[nH]c(=O)/c(=C/c3ccc(OC)c(OC)c3)[nH]c2=O)cc1OC,x,x,0.0%,-0.2,x,x
SMILES,TRPML1 blocker,IL2 activator,BRCA1 expr up,TRPML1 ag,PKM2 act,PTAP TSG101 blk
COc1ccc2[nH]c(C(O)C(O)c3nc4c(OC)c(OC)ccc4[nH]3)nc2c1OC (stereo not given),x,x,x,-0.6,x,x
CCOC(=O)c1oc2nc3c(cc2c1N)CCCC3,2.8,4.6,u,0.5,-10.4%,-1.5%
CNc1ccc(/C=C\CCCO)cn1,x,1.0,10µM*,-0.4,x,x
CN1CCN(C(=O)c2cc(COc3ccc(F)cc3Cl)on2)CC1c1ccccc1 (stereo not given),-1.8,-3.1,-17.5%,2.5,-3.7%,-6.6%
Fc1cccc(CSc2ccc(-c3cccs3)nn2)c1,-0.6,x,x,2.4,x,x
O=C(Nc1nccs1)c1ccc(NC(=O)c2ccco2)cc1,-10.1,6.5,5.01µM*,-0.3,1.2%,-0.5%
COc1ccc(/C=N/Nc2nc(-c3ccc(C)cc3)c(NC(C)=O)s2)cc1OC,9.4,-0.8,-13.7%,-0.6,10µM*,0.3%
O=C1CN(c2ccccc2)C(=S)N1C(=O)c1ccccc1,-8.0,-2.0,7.08µM*,-0.6,0.0%,1.0%
Cc1ccc2c(C)ccnc2c1,x,x,x,-0.6,x,x
CN(C(=O)/C=C/c1ccc2c(c1)OCO2)c1ccccc1,18.2,1.3,3.16µM*,1.9,6.7%,-2.0%
c1ccc(Oc2cc(-c3ccccc3)nc(-c3ccccc3)n2)cc1,23.0,1.5,-13.0%,1.9,-4.5%,-2.6%
Cc1nn(CCC(=O)N2CCN(S(=O)(=O)c3ccccc3)CC2)c(C)c1C,15.0,1.2,0.1%,-0.3,11.2µM*,-4.1%
CCOc1ccc(/C=N/NC(=O)c2ccoc2C)cc1OC,21.4,1.2,10µM*,-0.3,-28.8%,-0.6%
CC(C)c1cc(C(=O)Nc2cccc(Cl)c2)no1,5.2,-1.3,7.08µM*,1.1,-26.7%,0.0%
O=C(COc1ccc2ccccc2c1)Nc1ccc(O)c(-c2nc3ccccc3o2)c1,x,x,-5.5%,-0.6,x,x
Cc1ccc(Cn2c(=N)c(S(=O)(=O)c3ccc(Br)cc3)cc3c(=O)n4ccccc4nc32)cc1,-1.4,95.0*,-7.0%,0.0,x,-12.3%
Cc1nn(CC(=O)c2ccccc2Cl)c(C)c1[N+](=O)[O-],-15.3,5.6,10µM*,1.9,0.7%,0.9%
COC(=O)c1sc2nc3c(cc2c1N)COC(C)(C)C3,1.9,-1.4,4.47µM*,-0.4,-2.8%,-4.8%
CS(=O)(=O)N1CCN(c2nc3ccccc3s2)CC1,-3.2,-1.8,12.6µM*,-0.5,2.9%,-2.6%
CN1CCN(/N=C/c2ccc(N(c3ccccc3)c3ccccc3)cc2)CC1,22.6,4.9,-84.1%,0.0,-0.4%,-1.8%
Cc1ccc2c(Cl)c(C(=O)NCC3CCCO3)sc2c1 (stereo not given),8.8,-2.4,u,0.1,-1.5%,-9.7%
Cc1ccccc1C(=O)Nc1cccc(-c2nnc(SCC(=O)NCc3ccco3)n2C)c1,x,x,9.5%,-0.4,x,x
O=C(Nc1ccccc1C(=O)OCc1cc(=O)n2c3c(sc2n1)CCCC3)c1ccccc1,-0.3,x,x,1.7,x,x
Cc1cc2c(cc1S(=O)(=O)Nc1cccc(Cl)c1C)OCCN2C,4.7,x,x,-0.3,x,x
